Data from PubChem BioAssay.
Activity calls are given as the source filed them.

What was measured:
[1] = optical density shifts of acrAB sulA E. coli – strain DRC41, OD650, 48 h, E. coli filamentation inducer project, primary screen (AID 1152); details: higher = more signal, called active from +8 up or from −8 down;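 also: E. coli MC1000 strain DRC41 lacking acrAB efflux pump and sulA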
[2] = probe aLefty1 binding on compound microarray – biochemical, small-molecule microarray, 635/667 nm fluorescence, primary screen (AID 1153); details: higher = more signal;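 also: score merges spot fluorescence with signal-to-noise ratio from the scanned slide images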
[3] = plasmodial surface anion channel blockers, osmotic lysis – cell-based, P. falciparum Indochina, OD700, 1 h, primary screen (AID 1154); details: P. falciparum Indochina infected RBC osmotic lysis, higher = more signal, called active from +8 up or from −8 down
[4] = plasmodial surface anion channel blockers, osmotic lysis – cell-based, P. falciparum Indochina, OD700, 2 h, primary screen (AID 1155);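 also: lysis reports solute entry through the parasite surface anion channel PSAC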; details: P. falciparum Indochina infected erythrocytes, higher = more signal, called active from +8 up or from −8 down
[5] = changes in parasitized red cell lysis, either direction – P. falciparum Indochina, OD700, 3 h, PSAC antagonist project, primary screen (AID 1156); details: P. falciparum-infected erythrocytes, osmotic lysis, higher = more signal, called active from +8 up or from −8 down
[6] = plasmodial surface anion channel blockers, osmotic lysis – cell-based, P. falciparum Indochina, OD700, 18 h, primary screen (AID 1157); details: P. falciparum Indochina infected erythrocytes, osmotic lysis OD700, 18 h; higher = more signal, called active from +8 up or from −8 down
[7] = S6 kinase pathway phospho-S6 level changes – cell-based, A549, cytoblot, luminescence, serum-stimulated, primary screen (AID 1158); details: 5 h, higher = more signal;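 also: serum-stimulated A549 lung adenocarcinoma cells; signal is phosphorylated S6 detected by cytoblot immunostaining with HRP secondary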
[8] = target: NADPH oxidase 2 (Homo sapiens) (UniProt P04839); assay: compounds shifting NOX2 Amplex Red fluorescence – cell-based, HEK293-NOX2, PMA-stimulated, NOX inhibitor project, primary screen (AID 1159); details: 45 min, higher = more signal, called active from +8 up or from −8 down; also: test concentration not given here
[9] = target: NADPH oxidase 4 (Homo sapiens) (UniProt Q9NPH5); assay: compounds shifting NOX4 Amplex Red fluorescence – cell-based, HEK293-NOX4, tetracycline-induced, NOX inhibitor project, primary screen (AID 1160); details: HEK293-NOX4, Amplex Red H2O2 fluorescence, 45 min; higher = more signal, called active from +8 up or from −8 down
[10] = target: NADPH oxidase 5 (Homo sapiens) (UniProt Q96PH1); assay: compounds shifting NOX5 Amplex Red fluorescence – cell-based, HEK293-NOX5, NOX inhibitor project, primary screen (AID 1161); details: HEK293-NOX5, ionomycin, 45 min, higher = more signal
[11] = compound effects on lung adenocarcinoma cell viability – A549, calcein-AM fluorescence, 48 h, basal, profiling panel (AID 1162); details: higher = more signal; also: test concentration not given here
[12] = compound effects on differentiated 3T3-L1 adipocyte viability – cell-based, 3T3-L1 adipocytes, calcein-AM fluorescence, 48 h, basal, profiling panel (AID 1163); details: 3T3-L1 adipocytes viability, higher = more signal; also: test concentration not given here
[13] = compound effects on hepatocellular carcinoma cell viability – HepG2, calcein-AM fluorescence, 48 h, basal, profiling panel (AID 1164); details: higher = more signal; also: test concentration not given here
[14] = compound effects on multiple myeloma cell viability – MM1S, calcein-AM fluorescence, 48 h, basal, profiling panel (AID 1165); details: higher = more signal;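 also: viability of MM1S multiple myeloma cells under basal unstimulated conditions; test concentration not given here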
[15] = calcein-AM signal in unstimulated myeloma cells – cell-based, calcein-AM fluorescence, 48 h, PK04 Diversity Set, profiling panel (AID 1166); details: RPMI8226 myeloma viability, higher = more signal;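 also: cells grown under basal conditions without added stimulus; test concentration not given here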
[16] = JC-1 mitochondrial signal, unstimulated HepG2 cells – cell-based, JC-1 fluorescence, 24 h, 100 nL compound, profiling panel (AID 1167); details: HepG2 mitochondrial potential, higher = more signal; also: test concentration not given here
[17] = JC-1 mitochondrial signal, unstimulated adipocytes – cell-based, JC-1 fluorescence, 3T3-L1 adipocytes, 24 h, 100 nL compound, profiling panel (AID 1168); details: JC-1 mitochondrial fluorescence, higher = more signal, called active from +8 up or from −8 down; also: test concentration not given here
[18] = JC-1 mitochondrial signal, unstimulated myeloma cells – cell-based, JC-1 fluorescence, RPMI8226, 24 h, 100 nL compound, profiling panel (AID 1169); details: JC-1 mitochondrial potential fluorescence, higher = more signal; also: test concentration not given here
[19] = JC-1 mitochondrial signal, unstimulated MM1S myeloma – cell-based, JC-1 fluorescence, 24 h, 100 nL compound, profiling panel (AID 1170); details: MM1S mitochondrial potential, higher = more signal; also: test concentration not given here
[20] = resazurin metabolic signal in A549 cells – cell-based, resazurin fluorescence, 24 h, PK04 Diversity Set, profiling panel (AID 1171); details: A549 viability, higher = more signal, called active from +8 up or from −8 down; also: test concentration not given here

Sequence of NADPH oxidase 2 (Homo sapiens) (P04839 whole entry, looked up): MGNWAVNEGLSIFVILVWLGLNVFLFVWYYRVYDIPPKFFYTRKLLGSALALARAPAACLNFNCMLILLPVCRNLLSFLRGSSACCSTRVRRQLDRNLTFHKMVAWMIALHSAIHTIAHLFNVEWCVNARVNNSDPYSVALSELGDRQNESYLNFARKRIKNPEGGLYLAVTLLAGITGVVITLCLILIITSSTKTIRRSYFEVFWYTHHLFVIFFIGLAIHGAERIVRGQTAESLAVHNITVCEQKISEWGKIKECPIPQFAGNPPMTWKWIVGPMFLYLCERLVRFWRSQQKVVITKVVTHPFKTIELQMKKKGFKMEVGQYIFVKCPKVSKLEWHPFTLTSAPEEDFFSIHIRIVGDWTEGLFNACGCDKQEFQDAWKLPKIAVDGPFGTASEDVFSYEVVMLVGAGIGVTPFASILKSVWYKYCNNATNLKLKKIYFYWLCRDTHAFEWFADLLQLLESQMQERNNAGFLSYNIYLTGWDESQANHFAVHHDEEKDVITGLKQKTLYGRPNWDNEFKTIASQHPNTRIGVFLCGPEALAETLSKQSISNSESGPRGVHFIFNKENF
Sequence of NADPH oxidase 5 (Homo sapiens) (Q96PH1 whole entry, looked up): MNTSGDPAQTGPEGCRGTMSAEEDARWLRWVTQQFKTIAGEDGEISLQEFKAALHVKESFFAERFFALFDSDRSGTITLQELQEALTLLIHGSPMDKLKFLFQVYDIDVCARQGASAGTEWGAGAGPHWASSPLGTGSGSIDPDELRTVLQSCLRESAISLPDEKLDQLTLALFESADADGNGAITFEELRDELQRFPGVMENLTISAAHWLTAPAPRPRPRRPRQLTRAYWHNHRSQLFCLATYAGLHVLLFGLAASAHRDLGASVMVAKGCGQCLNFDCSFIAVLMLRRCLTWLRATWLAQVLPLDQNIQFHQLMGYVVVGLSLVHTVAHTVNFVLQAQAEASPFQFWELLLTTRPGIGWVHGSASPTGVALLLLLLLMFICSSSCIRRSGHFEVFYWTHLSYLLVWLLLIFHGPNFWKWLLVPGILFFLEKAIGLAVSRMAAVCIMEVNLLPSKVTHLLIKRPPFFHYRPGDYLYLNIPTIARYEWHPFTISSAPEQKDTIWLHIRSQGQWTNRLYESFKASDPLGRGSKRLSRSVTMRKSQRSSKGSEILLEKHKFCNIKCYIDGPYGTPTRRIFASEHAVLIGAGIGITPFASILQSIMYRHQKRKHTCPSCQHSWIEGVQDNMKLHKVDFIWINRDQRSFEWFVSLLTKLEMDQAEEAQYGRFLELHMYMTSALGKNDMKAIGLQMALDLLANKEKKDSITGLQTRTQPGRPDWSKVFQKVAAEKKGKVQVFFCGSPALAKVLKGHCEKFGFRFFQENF
Sequence of NADPH oxidase 4 (Homo sapiens) (Q9NPH5 whole entry, looked up): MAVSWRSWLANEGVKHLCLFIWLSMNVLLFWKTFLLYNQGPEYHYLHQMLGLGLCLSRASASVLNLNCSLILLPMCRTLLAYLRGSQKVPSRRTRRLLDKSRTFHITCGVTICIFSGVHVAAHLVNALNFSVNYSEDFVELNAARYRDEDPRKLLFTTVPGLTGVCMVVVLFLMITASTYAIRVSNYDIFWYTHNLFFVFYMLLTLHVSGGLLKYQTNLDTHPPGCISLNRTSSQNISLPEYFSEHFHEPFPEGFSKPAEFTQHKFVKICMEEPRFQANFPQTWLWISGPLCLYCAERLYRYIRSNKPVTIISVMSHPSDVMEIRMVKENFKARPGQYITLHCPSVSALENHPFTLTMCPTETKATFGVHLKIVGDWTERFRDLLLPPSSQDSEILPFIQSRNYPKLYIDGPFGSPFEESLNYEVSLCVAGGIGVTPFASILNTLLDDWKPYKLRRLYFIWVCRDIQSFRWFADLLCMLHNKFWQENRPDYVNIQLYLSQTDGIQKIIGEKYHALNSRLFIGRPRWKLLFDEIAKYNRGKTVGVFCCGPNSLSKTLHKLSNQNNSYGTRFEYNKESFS

Row | Structure (SMILES) | z-score [1] | composite z-score [2] | z-score [3] | z-score [4] | z-score [5] | z-score [6] | z-score [7] | z-score [8] | z-score [9] | z-score [10] | z-score [11] | z-score [12] | z-score [13] | z-score [14] | z-score [15] | z-score [16] | z-score [17] | z-score [18] | z-score [19] | z-score [20]
1 | O=C(O)[C@H]1C[C@H]2C(=O)N[C@@H](Cc3ccccc3)C(=O)N2[C@H]1c1cccc(OCCO)c1 | 0.262 (inactive) | 0.121 | 4.38 (inactive) | 0.547 (inactive) | -2.49 (inactive) | 0.204 (inactive) | 0.146 | -3.4 (inactive) | -4.87 (inactive) | -2.33 | 1.11 | -0.218 | 0.259 | -3.41 | -0.958 | 1.64 | -0.169 (inactive) | -0.299 | -1.18 | 0.75 (inactive)
2 | CN1C(=O)C2C=CC(C(O)c3ccc(I)cc3)N(Nc3ccccc3)C2C1=O (stereo not given) | -1.97 (inactive) | 0.195 | 1.9 (inactive) | 1.27 (inactive) | 1.04 (inactive) | 1.12 (inactive) | -0.919 | -0.874 (inactive) | -5.01 (inactive) | -4.14 | -0.596 | -0.0039 | -0.268 | -0.521 | -0.0284 | -1.07 | -1.09 (inactive) | -0.177 | 0.0807 | -0.962 (inactive)
3 | [N-]=[N+]=Nc1ccccc1C[C@@]1(C(=O)O)N=C(c2ccc(OCCCO)cc2)O[C@@H]1c1ccccc1N=[N+]=[N-] | -0.855 (inactive) | 0.384 | 29.2 (active) | 24.7 (active) | 0.648 (inactive) | 4.53 (inactive) | 0.664 | -0.041 (inactive) | 1.17 (inactive) | 1.57 | -0.404 | -0.115 | -0.36 | -2.44 | -2.44 | -2.37 | -0.74 (inactive) | -0.56 | -0.739 | 0.13 (inactive)
4 | CCCCCCCCCCC(O)C1C=CC2C(=O)N(c3ccccc3)C(=O)C2N1Nc1ccccc1F (stereo not given) | -1.43 (inactive) | 0.145 | 2.64 (inactive) | 1.45 (inactive) | -0.518 (inactive) | 1.91 (inactive) | -0.827 | -0.534 (inactive) | 0.101 (inactive) | -1.24 | 0.059 | -0.849 | -0.016 | -0.598 | -0.105 | -0.777 | -0.45 (inactive) | -0.415 | -0.193 | 0.162 (inactive)
5 | CCOC(=O)C[C@H]1[C@H](OC(=O)c2ccc(-c3ccccc3)cc2)[C@@H](NC(=O)Cc2ccc(OC)cc2)c2cc(OCCCO)ccc2N1C(=O)Cc1ccc(OC)cc1 | 1.07 (inactive) | -0.0348 | 4.29 (inactive) | 0.4 (inactive) | 0.222 (inactive) | 0.211 (inactive) | 0.911 | 0.818 (inactive) | -0.868 (inactive) | 1.52 | 0.368 | 0.0052 | 0.834 | 0.191 | -0.102 | 2.01 | 0.262 (inactive) | -0.198 | -0.128 | 0.207 (inactive)
6 | [N-]=[N+]=NCc1ccccc1[C@@H]1OC(c2ccc(OCCCO)cc2)=N[C@]1(Cc1ccccc1N=[N+]=[N-])C(=O)NCCN1CCOCC1 | -0.04 (inactive) | 0.254 | 16.5 (active) | 2.41 (inactive) | 1.46 (inactive) | 1.45 (inactive) | -0.417 | -2.49 (inactive) | -0.406 (inactive) | -1 | 0.0239 | 0.727 | 0.695 | -1.17 | -1.09 | 0.988 | 0.564 (inactive) | -0.96 | -0.212 | 0.162 (inactive)
7 | Cc1c(NC(=O)/C(C#N)=C/c2ccccc2Cl)c(=O)n(-c2ccccc2)n1C | 1.32 (inactive) | -0.296 | 0.471 (inactive) | -1.52 (inactive) | -0.945 (inactive) | -1.34 (inactive) | 1.22 | -3.65 (inactive) | -0.56 (inactive) | 0.29 | 1.62 | 0.228 | 1.02 | 0.867 | 1.52 | 0.771 | 1.14 (inactive) | -0.0416 | -1.04 | -0.357 (inactive)
8 | CCCCCCCCCCC(O)C1C=CC2C(=O)N(C)C(=O)C2N1Nc1cc(OC)c(OC)c(OC)c1 (stereo not given) | -1.99 (inactive) | 0.166 | 13.6 (active) | 3.42 (inactive) | 0.214 (inactive) | 2.15 (inactive) | -0.635 | -2.1 (inactive) | -4.98 (inactive) | -0.944 | -2.12 | -0.555 | -3.26 | -3.8 | -4.07 | -0.993 | 0.485 (inactive) | -0.913 | -2.12 | -1.38 (inactive)
9 | COc1cc(NN2C(C(O)c3ccc(I)cc3)C=CC3C(=O)N(c4ccccc4)C(=O)C32)cc(OC)c1OC (stereo not given) | -0.877 (inactive) | 0.365 | 2.08 (inactive) | 0.477 (inactive) | 0.481 (inactive) | -0.497 (inactive) | 1.52 | -3.15 (inactive) | -4.09 (inactive) | -6.01 | -0.844 | -0.294 | -0.683 | -0.344 | -1.4 | -1.14 | -1.46 (inactive) | -0.786 | -1.4 | -0.749 (inactive)
